# Source: the supplement of paper PMC10849652
# Targets with a hit are over-represented here; the source holds about 7,900 in all. About 0.6% of all pairs of compound and target were hits. Unmarked numbers belong to inactive results.
# Key:
# Experiment in all cases: log2 fold change, soluble protein after heating vs DMSO (PISA); higher = thermal stabilisation; K562 cells, 10 uM, 30 min; active = over 0.2 and 3.5 SD of the protein, either way, in both replicates (recomputed)
# [1] = compound: CC1=C(C=C(C=C1)NC(=O)C2=CC(=CC=C2)C(C)(C)C#N)NC3=CC4=C(C=C3)N=CN(C4=O)C
# Outline: (§1)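 Thermal stability values are relative to control samples and come from duplicates. They are expressed as log2 fold changes. For measurement, K562 cells (2×10^6 cells/mL) received 10 μM compound for 30 min, and aliquots were heated for 3 min over 48°C-58°C, pooled, and extracted at 4°C in PBS with 0.5% NP-40. Soluble protein, the supernatant after 21,000xg for 90 min, was quantified by TMTpro 16plex LC-MS/MS with equalised channel sums.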
# [2] = compound: CC1=C(C=C(C=C1)NC(=O)C2=CC(=CC=C2)N(C)C)NC(=O)C3=CC=C(C=C3)O
# Outline: as §1
# [3] = compound: CC1=CC=C(C=C1)SC2=C3C=C(SC3=CN=C2)C(=O)N
# Outline: as §1
# [4] = compound: CC1=NC(=CC=C1)C2=C(N=C(N2)C(C)(C)C)C3=CC4=NC=CN=C4C=C3
# Outline: as §1
# Nexturastat A = compound: CCCCN(Cc1ccc(C(=O)NO)cc1)C(=O)Nc1ccccc1 [Nexturastat A]
# Outline: as §1
# vemurafenib = compound: CCCS(=O)(=O)Nc1ccc(F)c(C(=O)c2c[nH]c3ncc(-c4ccc(Cl)cc4)cc23)c1F [vemurafenib]
# Outline: as §1
# [5] = compound: CCCS(=O)(=O)Nc1ccc(F)c(C(=O)c2c[nH]c3ncc(Cl)cc23)c1F
# Outline: as §1
# barasertib = compound: CCN(CCCOc1ccc2c(Nc3cc(CC(=O)Nc4cccc(F)c4)[nH]n3)ncnc2c1)CCOP(=O)(O)O [barasertib]
# Outline: as §1
# [6] = compound: CCCc1cc(C)[nH]c(=O)c1CNC(=O)c1cc(-c2ccnc(N3CCN(C)CC3)c2)cc2c1cnn2C(C)C
# Outline: as §1
# givinostat = compound: CCN(CC)Cc1ccc2cc(COC(=O)Nc3ccc(C(=O)NO)cc3)ccc2c1 [givinostat]
# Outline: as §1
# Sequence of UniProt Q5PRF9 (Q5PRF9 whole entry, looked up): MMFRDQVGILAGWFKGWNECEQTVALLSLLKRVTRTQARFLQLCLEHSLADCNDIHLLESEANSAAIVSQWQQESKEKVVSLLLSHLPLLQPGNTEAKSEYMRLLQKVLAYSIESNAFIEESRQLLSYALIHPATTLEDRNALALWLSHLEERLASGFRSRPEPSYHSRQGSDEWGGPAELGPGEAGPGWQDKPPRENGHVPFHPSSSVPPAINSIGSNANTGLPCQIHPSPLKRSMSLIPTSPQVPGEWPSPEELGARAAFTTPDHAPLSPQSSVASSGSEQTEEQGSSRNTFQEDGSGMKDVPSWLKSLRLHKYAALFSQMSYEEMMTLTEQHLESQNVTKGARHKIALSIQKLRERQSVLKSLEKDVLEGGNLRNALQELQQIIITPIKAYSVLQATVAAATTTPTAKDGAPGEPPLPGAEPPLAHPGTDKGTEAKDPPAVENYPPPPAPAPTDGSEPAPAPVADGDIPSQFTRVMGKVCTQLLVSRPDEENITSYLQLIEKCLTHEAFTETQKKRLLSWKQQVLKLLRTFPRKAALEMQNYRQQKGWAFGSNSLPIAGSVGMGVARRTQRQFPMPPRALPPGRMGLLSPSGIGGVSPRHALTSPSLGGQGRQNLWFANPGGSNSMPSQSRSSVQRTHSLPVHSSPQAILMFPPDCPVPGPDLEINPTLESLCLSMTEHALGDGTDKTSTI
# Sequence of UniProt Q86UA6 (Q86UA6 whole entry, looked up): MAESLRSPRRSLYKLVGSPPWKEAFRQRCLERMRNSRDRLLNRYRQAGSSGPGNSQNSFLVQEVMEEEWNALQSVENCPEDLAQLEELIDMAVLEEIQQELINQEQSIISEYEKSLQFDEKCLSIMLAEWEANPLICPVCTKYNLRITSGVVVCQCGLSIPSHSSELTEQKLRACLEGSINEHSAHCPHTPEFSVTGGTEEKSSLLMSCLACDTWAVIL
# Sequence of UniProt Q6NT16 (Q6NT16 whole entry, looked up): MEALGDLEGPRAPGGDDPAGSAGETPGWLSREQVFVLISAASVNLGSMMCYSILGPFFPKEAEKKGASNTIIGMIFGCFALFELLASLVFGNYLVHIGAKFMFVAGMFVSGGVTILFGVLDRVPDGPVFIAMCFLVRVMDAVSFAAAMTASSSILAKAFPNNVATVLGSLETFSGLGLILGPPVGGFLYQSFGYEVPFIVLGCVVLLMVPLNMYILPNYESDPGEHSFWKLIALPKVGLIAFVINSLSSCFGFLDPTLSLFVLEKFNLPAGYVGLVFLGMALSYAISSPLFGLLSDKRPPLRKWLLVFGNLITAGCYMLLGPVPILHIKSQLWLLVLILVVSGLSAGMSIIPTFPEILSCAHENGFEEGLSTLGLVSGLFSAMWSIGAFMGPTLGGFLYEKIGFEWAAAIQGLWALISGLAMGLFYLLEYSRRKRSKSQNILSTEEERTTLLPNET
# Sequence of UniProt P27694 (P27694 whole entry, looked up): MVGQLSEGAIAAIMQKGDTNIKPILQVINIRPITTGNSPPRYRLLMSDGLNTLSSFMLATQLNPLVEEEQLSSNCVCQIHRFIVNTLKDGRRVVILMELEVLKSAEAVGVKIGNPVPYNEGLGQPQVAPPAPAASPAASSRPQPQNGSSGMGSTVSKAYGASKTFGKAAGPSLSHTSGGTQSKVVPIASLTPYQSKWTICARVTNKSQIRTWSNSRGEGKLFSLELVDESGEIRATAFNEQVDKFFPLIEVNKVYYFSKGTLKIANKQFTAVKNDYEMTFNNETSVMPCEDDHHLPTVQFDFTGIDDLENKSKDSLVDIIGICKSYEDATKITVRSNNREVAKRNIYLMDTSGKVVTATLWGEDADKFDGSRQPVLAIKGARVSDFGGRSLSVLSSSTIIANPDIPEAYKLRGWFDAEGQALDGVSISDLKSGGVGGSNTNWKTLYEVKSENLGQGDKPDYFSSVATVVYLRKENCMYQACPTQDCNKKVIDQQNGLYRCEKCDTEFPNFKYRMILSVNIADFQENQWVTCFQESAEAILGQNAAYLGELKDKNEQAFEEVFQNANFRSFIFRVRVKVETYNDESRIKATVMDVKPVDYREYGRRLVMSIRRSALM
# Sequence of UniProt Q7L099 (Q7L099 whole entry, looked up): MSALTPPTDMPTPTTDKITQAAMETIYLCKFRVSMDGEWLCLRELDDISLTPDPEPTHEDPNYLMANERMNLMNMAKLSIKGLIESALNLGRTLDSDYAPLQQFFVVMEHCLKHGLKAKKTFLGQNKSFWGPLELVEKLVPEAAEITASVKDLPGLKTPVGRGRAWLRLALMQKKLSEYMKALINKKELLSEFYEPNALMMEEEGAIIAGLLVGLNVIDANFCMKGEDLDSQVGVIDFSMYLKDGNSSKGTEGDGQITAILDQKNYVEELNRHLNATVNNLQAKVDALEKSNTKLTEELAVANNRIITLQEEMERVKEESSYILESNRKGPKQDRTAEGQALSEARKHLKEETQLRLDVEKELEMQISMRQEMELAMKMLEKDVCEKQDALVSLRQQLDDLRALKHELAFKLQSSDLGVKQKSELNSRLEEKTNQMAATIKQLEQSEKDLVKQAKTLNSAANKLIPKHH
# Sequence of UniProt Q9NQG5 (Q9NQG5 whole entry, looked up): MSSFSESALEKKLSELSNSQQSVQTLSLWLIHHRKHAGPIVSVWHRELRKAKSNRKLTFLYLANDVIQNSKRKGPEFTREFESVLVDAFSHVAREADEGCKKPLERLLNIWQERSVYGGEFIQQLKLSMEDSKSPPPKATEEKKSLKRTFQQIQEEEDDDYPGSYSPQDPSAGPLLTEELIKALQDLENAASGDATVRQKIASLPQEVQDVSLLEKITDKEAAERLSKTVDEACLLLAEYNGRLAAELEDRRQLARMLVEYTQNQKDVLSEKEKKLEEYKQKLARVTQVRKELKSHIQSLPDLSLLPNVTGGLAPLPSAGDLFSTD
# Sequence of UniProt Q8IZQ5 (Q8IZQ5 whole entry, looked up): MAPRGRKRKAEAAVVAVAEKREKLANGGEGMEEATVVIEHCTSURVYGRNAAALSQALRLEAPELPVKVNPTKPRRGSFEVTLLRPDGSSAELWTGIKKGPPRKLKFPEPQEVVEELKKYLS
# Sequence of UniProt Q8NBJ9 (Q8NBJ9 whole entry, looked up): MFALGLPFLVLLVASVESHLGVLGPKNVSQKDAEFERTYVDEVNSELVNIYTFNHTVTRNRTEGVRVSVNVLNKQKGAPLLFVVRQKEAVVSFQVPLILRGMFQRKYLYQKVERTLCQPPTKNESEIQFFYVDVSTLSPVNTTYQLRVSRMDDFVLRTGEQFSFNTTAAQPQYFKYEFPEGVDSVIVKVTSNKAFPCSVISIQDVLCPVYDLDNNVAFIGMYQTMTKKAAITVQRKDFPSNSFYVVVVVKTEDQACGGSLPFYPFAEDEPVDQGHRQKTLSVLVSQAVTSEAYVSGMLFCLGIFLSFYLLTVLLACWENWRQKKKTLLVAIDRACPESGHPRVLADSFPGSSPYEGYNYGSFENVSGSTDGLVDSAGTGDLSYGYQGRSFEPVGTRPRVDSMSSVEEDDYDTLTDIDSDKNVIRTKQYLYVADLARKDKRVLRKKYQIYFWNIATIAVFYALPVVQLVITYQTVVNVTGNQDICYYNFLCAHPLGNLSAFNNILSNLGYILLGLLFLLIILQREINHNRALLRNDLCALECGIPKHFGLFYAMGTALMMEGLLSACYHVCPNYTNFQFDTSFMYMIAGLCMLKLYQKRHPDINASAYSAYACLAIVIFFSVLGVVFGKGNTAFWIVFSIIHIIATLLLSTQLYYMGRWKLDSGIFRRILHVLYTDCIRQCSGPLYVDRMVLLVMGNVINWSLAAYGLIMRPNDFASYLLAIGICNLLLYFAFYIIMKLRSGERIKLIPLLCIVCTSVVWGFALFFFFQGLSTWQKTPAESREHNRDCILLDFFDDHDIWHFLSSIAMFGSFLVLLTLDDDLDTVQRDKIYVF
# Sequence of UniProt P06400 (P06400 whole entry, looked up): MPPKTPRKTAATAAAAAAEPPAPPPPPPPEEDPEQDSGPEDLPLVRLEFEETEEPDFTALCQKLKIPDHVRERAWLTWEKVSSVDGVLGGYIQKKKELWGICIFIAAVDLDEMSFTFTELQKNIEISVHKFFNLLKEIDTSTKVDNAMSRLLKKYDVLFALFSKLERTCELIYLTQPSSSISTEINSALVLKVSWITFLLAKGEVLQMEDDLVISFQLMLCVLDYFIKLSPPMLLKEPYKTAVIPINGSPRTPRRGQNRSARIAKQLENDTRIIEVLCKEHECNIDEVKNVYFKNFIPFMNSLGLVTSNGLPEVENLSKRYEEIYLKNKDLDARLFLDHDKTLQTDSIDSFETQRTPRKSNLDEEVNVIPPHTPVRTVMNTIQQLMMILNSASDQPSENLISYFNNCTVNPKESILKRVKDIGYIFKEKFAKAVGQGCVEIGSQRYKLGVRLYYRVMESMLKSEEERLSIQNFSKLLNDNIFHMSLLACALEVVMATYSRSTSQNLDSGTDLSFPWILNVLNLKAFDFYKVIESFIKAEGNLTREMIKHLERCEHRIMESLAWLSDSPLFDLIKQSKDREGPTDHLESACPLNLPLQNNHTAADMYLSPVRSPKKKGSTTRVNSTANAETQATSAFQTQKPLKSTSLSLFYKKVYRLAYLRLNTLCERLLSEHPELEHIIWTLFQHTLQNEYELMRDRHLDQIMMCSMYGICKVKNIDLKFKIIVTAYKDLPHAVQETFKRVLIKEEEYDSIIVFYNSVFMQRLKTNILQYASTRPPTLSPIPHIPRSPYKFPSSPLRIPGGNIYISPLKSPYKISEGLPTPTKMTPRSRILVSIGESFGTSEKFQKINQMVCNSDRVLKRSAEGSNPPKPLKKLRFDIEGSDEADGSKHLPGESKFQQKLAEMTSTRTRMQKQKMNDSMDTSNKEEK
# Sequence of UniProt O75446 (O75446 whole entry, looked up): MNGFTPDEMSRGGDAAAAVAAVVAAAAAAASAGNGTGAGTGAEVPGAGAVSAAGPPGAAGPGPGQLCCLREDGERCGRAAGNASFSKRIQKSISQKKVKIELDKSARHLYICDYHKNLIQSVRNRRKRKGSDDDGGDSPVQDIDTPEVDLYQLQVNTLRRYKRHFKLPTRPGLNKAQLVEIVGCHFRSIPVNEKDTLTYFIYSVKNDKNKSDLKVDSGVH
Target,log2 fold change [1],log2 fold change [2],log2 fold change [3],log2 fold change [4],log2 fold change (Nexturastat A),log2 fold change (vemurafenib),log2 fold change [5],log2 fold change (barasertib),log2 fold change [6],log2 fold change (givinostat)
RPAIN isoform 8 (UniProt Q86UA6),0.009,0.038,-0.098,0.136,-0.017,-0.062,0.042,0.029,,
RPA1 (UniProt P27694),0.028,-0.047,-0.002,0.05,0.044,0.039,0.125,0.068,0.104,0.069
RTN4IP1 (UniProt Q8WWV3),0.253,-0.033,0.294,0.119,-0.061,0.034,-0.041,0.031,-0.218,-0.081
RPS27A (UniProt P62979),-0.023,-0.011,-0.179,-0.075,0.368,-0.126,-0.224,-0.119,0.152,-0.109
SIDT2 isoform 2 (UniProt Q8NBJ9),-0.021,0.019,-0.025,-0.367 (active),0.042,0.019,-0.033,-0.148,0.017,0.038
SLC18B1 (UniProt Q6NT16),-0.016,-0.194,-0.07,-0.111,0.034,0.069,0.005,0.084,-0.044,-0.02
SAMD4B (UniProt Q5PRF9),-0.501 (active),-0.02,0,-0.054,0.202,,-0.132,0.157,,0.201
RB1 (UniProt P06400),0.016,-0.011,0.034,0.003,-0.1,-0.01,-0.008,-0.004,-0.026,-0.02
SCAF11 (UniProt Q99590),-0.089,0.154,-0.079,-0.275,0.003,-0.158,-0.031,0.165,0.035,-0.034
RDH10 (UniProt Q8IZV5),0.004,-0.034,0.047,-0.055,-0.107,-0.016,-0.058,0.011,-0.043,-0.091
RUFY3 isoform 3 (UniProt Q7L099),-0.085,-0.068,0.016,0.038,,-0.032,-0.011,,-0.093,0.021
RCOR3 isoform 3 (UniProt Q9P2K3),-0.12,-0.046,0.051,0.012,,0.025,0.031,0.098,-0.022,0.075
SFXN5 (UniProt Q8TD22),-0.013,0,0.049,0.024,-0.026,0.135,0.012,0.057,0.012,0.124
RABGGTA (UniProt Q92696),0.019,0.04,-0.004,0.002,-0.084,0.003,0.005,0.017,-0.023,-0.024
SELENOH (UniProt Q8IZQ5),0.09,-0.011,0.023,-0.035,0.089,0.042,0.007,-0.031,0.075,0.024
RPRD1B (UniProt Q9NQG5),0.007,-0.021,-0.029,0.101,-0.054,0.05,0.07,0.007,-0.057,-0.064
SCD (UniProt O00767),-0.076,0.037,0.038,0.078,-0.121,0.022,-0.053,0.003,-0.021,-0.457 (active)
RBM48 isoform 2 (UniProt Q5RL73),-0.708 (active),-0.13,-0.009,-0.007,0.04,,-0.011,-0.069,,-0.03
RAB3IL1 (UniProt E9PK89),-0.069,-0.037,0,0.061,-0.111,-0.08,-0.053,-0.014,,0.278
RSL1D1 (UniProt O76021),-0.019,0.039,-0.155,-0.148,0.256,-0.126,-0.137,-0.167,0.15,0.087
SAP30 (UniProt O75446),-0.292,,-0.078,-0.164,0.025,0.04,-0.157,,0.037,0.019
RMDN2 isoform 2 (UniProt Q96LZ7),,-0.022,,-0.127,,0.217,,,-0.196,
